# Assay results: PubChem BioAssay AID1986 (Sanford-Burnham Center for Chemical Genomics, 2009)
# Values joined by “and” are separate entries in the source; they are usually repeats but may differ in a detail not shown here. Identical values can stand only once. Out of some 290,000 compounds screened, about 890 (0.31%) were called active. This is one part of a sample in which actives are shown more often than they occur. Cut-off read from the data, not from the text of the source: active = inhibition mostly above about 52% (no sharp cut-off); inactive = mostly below about 76%.
# Experiment: inhibitors of HIV fusion peptide binding, primary screen, biochemical, uHTS, fluorescence dequenching (AID 1986)
# Conditions: cell-free peptide binding, 30 min, stronger effect = higher value
# [1] = measured here: repeat confirmation average inhibition, at 18.6 µM
Structure (SMILES),inhibition (at 20 µM),inhibition [1]
Oc1ccc(Br)cc1Cn1nnc2ccccc21,-0.3% (inactive),–
CN1CCC2(CC1)C1CN(C)CC=C1C(C#N)=C(N)C2(C#N)C#N (configuration not stated),51.5% (active) and 103% (active),50.3%
CCOc1ccc(NC(=O)CSc2nc3ccsc3c(=O)n2CCC(=O)O)cc1,2.5% (inactive),–
O=C(O)c1cccc(-n2cccc2C=C2C(=O)c3ccccc3C2=O)c1,30.1% (inactive),–
CC1CCC2(CC1)NC(=O)N(Cc1cc(=O)n3ccsc3n1)C2=O (configuration not stated),-0.3% (inactive),–
CCCCN1C(=O)/C(=C/C=C2\N(C)c3ccccc3C2(C)C)SC1=S,-0.3% (inactive),–
O=C(COC(=O)c1ccc([N+](=O)[O-])s1)NC(c1ccccc1)c1ccccc1,0% (inactive),–
O=C(CNC(=O)c1ccccc1F)NC1CC1,-0.1% (inactive),–
COCCN(CCOC)Cc1c(O)ccc2c1O/C(=C\c1ccc(C)o1)C2=O,27.4% (inactive),–
Cc1cc(/C=C(\C#N)c2nc3ccccc3[nH]2)c(C)n1C,54% (active),–
COc1cccc(/C=N/NC(=O)c2[nH]c(C)c(C(=O)N/N=C/c3cccc(OC)c3O)c2C)c1O,4.6% (inactive),–
Cc1cc2oc(=O)cc(-c3cc4ccccc4o3)c2cc1O,21% (inactive),–
Cc1ccc(Cc2c(C)[nH]c(=S)[nH]c2=O)cc1,0.1% (inactive),–
Cc1ccc(C=C2C(Cl)=C(Cl)C(Cl)=C2Cl)cc1,53.9% (active),–
CS(=O)(=O)Oc1ccc2c(c1)O/C(=C\C=C\c1ccccc1)C2=O,3.8% (inactive),–
C=CCn1c(C)c(/C=C/c2cc[n+](C)cc2)c2ccccc21,103% (active),81%
Cc1sc2ncnc(SCc3ccc(C(=O)O)cc3)c2c1C,9.5% (inactive),–
CCOc1cc(/C=C2/C(=N)N3N=C(CC)SC3=NC2=O)ccc1OC(=O)c1ccco1,12.4% (inactive),–
O=C(Nc1cccc(Oc2ccc(C(=O)O)c(C(=O)O)c2)c1)c1ccc(-c2ccccc2)cc1,75.5% (active),–
COc1ccc(C(=O)N/N=C/c2sc3ccccc3c2O)cc1,34.9% (inactive),–
O=C(O)Cn1c2ccccc2c2ccccc21,-1% (inactive),–
CCC(C)[C@H](NC(=O)[C@@H]1Cc2c([nH]c3ccccc23)C2c3ccccc3C(=O)N21)C(=O)N1CCC[C@@H]1C(=O)O (some centres not stated),6.9% (inactive),–
CC(=O)Oc1ccc(/C=N/NC2=NS(=O)(=O)c3ccccc32)cc1,0.3% (inactive),–
Cc1ccccc1-n1cc(CNCc2c(C(=O)N(C)C)nc3ccc(Cl)cn23)cn1,-1.3% (inactive),–

Structure (SMILES),inhibition (at 20 µM),inhibition [1]
CC(C)CC(C(=O)O)N1C(=O)C2C3c4ccccc4C(c4ccccc43)[C@@H]2C1=O (some centres not stated),-0.8% (inactive),–
CCC1=NN2C(=N)/C(=C\c3ccc(SCc4ccco4)o3)C(=O)N=C2S1,-2.8% (inactive),–
CC(C)(C)c1ccc(NC(=O)C2CCCN(c3cnccn3)C2)cc1 (configuration not stated),-0.1% (inactive),–
COc1ccc(CN(CC(=O)NC2CCCC2)C(=O)CN2C(=O)COc3ccccc32)cc1,0.4% (inactive),–
NC(=O)C1CCN(C(c2ccccc2Cl)c2nnnn2CC2CCCO2)CC1 (configuration not stated),1.1% (inactive),–
CC(C)(C)C(=O)NC(=S)Nc1ccccc1C(N)=O,-0.3% (inactive),–
c1ccc2[nH]c3cc4ncnc4cc3nc2c1,59.7% (active),95.9%
CCC1(CC)Cc2ccccc2C(=C(C#N)C#N)N1,0.7% (inactive),–
O=C(NC(Cc1ccccc1)C(=O)O)/C(=C\c1ccc(F)cc1)NC(=O)c1ccccc1 (configuration not stated),12.8% (inactive),–
Cc1c(C(=O)Nc2ccccc2)cn2c(nc3ccccc32)c1C#N,3.1% (inactive),–
COc1ccc(OC)c(/C=C2\Oc3cc(OCC(=O)N4CC(O)C[C@H]4C(=O)O)ccc3C2=O)c1 (some centres not stated),2.3% (inactive),–
COc1ccccc1-c1c(C(F)(F)F)oc2cc(OCC(=O)Nc3ccccc3C(F)(F)F)ccc2c1=O,3.1% (inactive),–
Cc1cccc(C)c1-n1cccc1/C=C1/C(=N)N2C(=NC1=O)SN=C2S(C)(=O)=O,68.4% (active),–
O=C(NN=C1CCN(Cc2ccccc2)CC1)c1cc2ccccc2cc1O,56% (active),–
CCOC1OC2C(CO)OC(n3cnc4c(N)ncnc43)C2O1 (configuration not stated),1.6% (inactive),–
COc1ccccc1C(=O)NNC(=O)c1cccc(C)c1,0.2% (inactive),–
COC/C=C/C1=CC2=CC(=O)C(C)(OC(=O)C3CCCC3)C(=O)C2=CO1 (configuration not stated),35.3% (inactive),–
Nc1c(C(=O)N/N=C/c2cccnc2)oc2nc(-c3ccco3)cc(-c3ccco3)c12,99.1% (inactive),9.2%
CCOC(=O)Cn1c(=O)n(Cc2ccc(C)cc2)c(=O)c2cccnc21,1.3% (inactive),–
N#C/C(=C\c1ccc(N2CCOCC2)o1)C(=O)NCCc1ccccc1,110% (active),–
CCCn1c(=O)c2ccccc2n2c(SCN3C(=O)c4ccccc4C3=O)nnc12,0.3% (inactive),–
O=C1N/C(=C/c2ccc(N3CCCC3)cc2)C(=O)N1c1ccccc1,4.9% (inactive),–
NS(=O)(=O)c1ccc(Nc2nc3ccccc3nc2NS(=O)(=O)c2cccc([N+](=O)[O-])c2)cc1,69.6% (active),–
CCC(=O)Nc1cccc(NC(=O)c2cccc([N+](=O)[O-])c2C)c1,1.2% (inactive),–

Structure (SMILES),inhibition (at 20 µM),inhibition [1]
CCOC(=O)c1c(-c2ccccc2)csc1NC(=O)/C(C#N)=C/c1ccc(O)c(OC)c1,78.2% (active),53.4%
CC(C)OC(=O)c1cccc2c1C(=O)c1ccccc1-2,-0.7% (inactive),–
Cc1c(NC(=O)c2ccc3c(c2)C(=O)N(Cc2ccco2)C3=O)cccc1C(=O)O,6.1% (inactive),–
Cc1ccc2c(C(=O)CN3CCCC(C)C3)c(C)[nH]c2c1 (configuration not stated),-0.5% (inactive),–
O=C(O)c1ccc(-n2cccc2/C=C2/SC(=O)N(CC(=O)N3CCCC3)C2=O)cc1,33.4% (inactive),–
COc1ccc2nc(N3CCCCC3)c(/C=C3\SC(=S)NC3=O)cc2c1,53.6% (active),–
Cc1ccc(CS(=O)(=O)Cc2ccc(C(=O)NCCc3ccccc3)o2)cc1,0.5% (inactive),–
CCOC(=O)c1cc(-c2cccs2)nc2c1c(C)nn2-c1ccccn1,-2.7% (inactive),–
O=C(Nc1nnc(-c2ccco2)s1)C1CCCCC1,2.3% (inactive),–
CCCOC(=O)C1C2C=CC3(CN(c4cccc(Cl)c4)C(=O)C13)O2 (configuration not stated),0.8% (inactive),–
COc1ccccc1C(=O)C1CCCN(C(=O)c2cnn(C(C)C)c2)C1 (configuration not stated),-0.2% (inactive),–
CCOC(=O)/C(C#N)=C\C=C1C=CN(C)C=C1,98.3% (active),52.3%
CCOC(=O)c1oc2ccccc2c1NC(=O)C1CCCCC1,2.3% (inactive),–
N#Cc1c(Cl)nc(SCc2ccccc2)nc1-c1ccccc1,-2.7% (inactive),–
Cc1ccc(C(=O)CC(C(=O)O)n2cncn2)cc1 (configuration not stated),1.7% (inactive),–
N=C1/C(=C\c2coc3ccccc3c2=O)C(=O)N=C2SC=CN12,146% (inactive),–
CCN(CC)C(=O)CC(c1ccc(F)cc1)c1ccc(OC)cc1 (configuration not stated),2% (inactive),–
CC(C)N1CCc2c(sc(NC(=S)NC(=O)c3ccccc3)c2C#N)C1,81% (active),–
O=C(O)CC(C(=O)O)N1C(=O)/C(=C/c2ccc(-c3nc4ccccc4s3)o2)SC1=S (configuration not stated),99% (active),66.9%
Cc1c(O)c2c3c(cccc3c1O)C(=O)N(c1ccccc1)C2=O,57.9% (active),55.3%
CCCCN(C)CCNC(=O)c1ccc(Cn2c(=S)[nH]c3ccc(Br)cc3c2=O)cc1,-3.1% (inactive),–
Cc1cc(C)n(C(=O)c2ccc(Cl)c(F)c2F)n1,-0.2% (inactive),–
CCS(=O)(=O)C1=NN2C(=N)/C(=C\c3ccc(OC(=O)c4ccco4)c(Br)c3)C(=O)N=C2S1,52.4% (active),–
CCCCN1C(=O)/C(=C/C=C2\Oc3ccccc3N2CC)SC1=S,149% (inactive),–

Structure (SMILES),inhibition (at 20 µM),inhibition [1]
O=C(CN1C(=O)/C(=C/c2ccco2)SC1=S)Nc1ccc(O)c(C(=O)O)c1,58.3% (active),–
CCCCCCc1cc2cc(-c3nnc(-c4ccccc4OC)o3)c(=O)oc2cc1O,81.8% (inactive),45.4%
O=C(O)c1cc(-c2ccco2)nc2ccccc12,0.1% (inactive),–
COc1ccc(C(=O)N2C(=S)NC(=O)/C2=C\c2ccc(C)cc2)cc1,43.1% (inactive),–
O=C(OCCN1C(=O)c2cccc3c(N4CCOCC4)ccc(c23)C1=O)c1ccc(Cl)cc1,149% (inactive),–
O=C(O)CCCCCN1C(=O)/C(=C/c2ccncc2)SC1=S,9.2% (inactive),–
CCOC(=O)c1c(CC(C)C)csc1/N=C/C1=C(O)CCCC1=O,21.5% (inactive),–
O=C(CCc1nc2ccccc2[nH]c1=O)N/N=C/c1ccccc1,-0.5% (inactive),–
Cc1cc(C)cc(N(C(C)C(=O)N2CCCC2)S(C)(=O)=O)c1 (configuration not stated),2.9% (inactive),–
COc1cccc(CC(=O)NC2CCCN(Cc3ccc(Cl)cc3)C2)c1 (configuration not stated),-1% (inactive),–
COC(=O)C1=NN(c2ccc(OC)cc2)C2C(=O)N(c3ccccc3OC)C(=O)C12 (configuration not stated),-0.7% (inactive),–
Oc1c(C=Nc2cccnc2)sc2ccccc12,1.4% (inactive),–
COc1ccccc1NS(=O)(=O)c1cccc(NC(=O)Nc2ccccc2)c1,1.4% (inactive),–
CC(C)N1CCc2c(sc(NC(=O)Cc3ccccc3)c2C#N)C1,-0.4% (inactive),–
Cc1c(C(=O)N(C)Cc2ccccc2)oc2c(Cl)cccc12,-0.6% (inactive),–
COc1cc(C(=O)NC(C)CCc2ccccc2)cc(OC)c1OC (configuration not stated),-1.1% (inactive),–
O=C(COc1ccc(Cl)cc1Cl)Nc1ccc2nc3n(c(=O)c2c1)CCCC3,-2.9% (inactive),–
COC(=O)Cc1cccc2c(=O)c3ccccc3oc12,-2% (inactive),–
CCCCCCCCn1ccc(=N)cc1,-1.2% (inactive),–
CC1=CN2C(=N)/C(=C/c3ccco3)C(=O)N=C2S1,7.9% (inactive),–
CC1CCC2(CC1)Nc1ccccc1C(=O)N2c1ccccc1 (configuration not stated),-0.5% (inactive),–
